Assay results taken from paper PMC7862700, “An all-to-all approach to the identification of sequence-specific readers for epigenetic DNA modifications on cytosine”.

What was measured:
Test in all cases: DAPPL (digital affinity profiling via proximity ligation, sequencing); 10 mM Tris-HCl pH 7.5, 50 mM NaCl, 1 mM DTT, 4% glycerol, room temperature, 30 min; GST-TFs on glutathione beads, 16-mer random dsDNA library, 0.1% formaldehyde crosslink after washing; high values mean tight binding
Details in all cases: protein: recombinant; tags: N-terminal GST; dsDNA, one strand shown
[1] = target: T1, FLI1 (Homo sapiens, UniProt Q01543 1-452)
T1 sequence: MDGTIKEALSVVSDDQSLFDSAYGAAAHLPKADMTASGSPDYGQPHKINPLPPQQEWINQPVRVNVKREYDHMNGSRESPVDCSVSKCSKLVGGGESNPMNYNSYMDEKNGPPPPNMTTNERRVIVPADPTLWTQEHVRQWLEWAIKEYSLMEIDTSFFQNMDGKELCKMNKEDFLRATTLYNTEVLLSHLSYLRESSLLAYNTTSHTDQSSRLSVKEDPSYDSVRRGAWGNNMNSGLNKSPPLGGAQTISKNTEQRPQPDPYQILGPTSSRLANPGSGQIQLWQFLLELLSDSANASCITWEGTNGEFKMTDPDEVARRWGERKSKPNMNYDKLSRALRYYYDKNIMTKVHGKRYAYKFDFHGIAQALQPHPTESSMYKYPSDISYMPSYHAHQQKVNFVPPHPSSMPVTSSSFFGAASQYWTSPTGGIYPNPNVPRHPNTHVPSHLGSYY
How it was run: (§1)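 Human transcription factors carrying a GST fusion were produced in yeast, bound to glutathione beads, tagged with DNA barcodes and pooled together with a tag-only sample. Each pool was held with 200 nmole of a random double-stranded 16-mer DNA library in Tris/NaCl/DTT/glycerol buffer for 30 min at room temperature, then washed, crosslinked in 0.1% formaldehyde, proximity-ligated with BsaI/T4 ligase (1 h, 37 °C), PCR-amplified and sequenced on an Illumina NextSeq500. Binding signal is the read frequency of each hexamer for a given factor divided by its frequency in the tag-only sample.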

[2] = target: T2, ELK1 (Homo sapiens, UniProt P19419 1-428)
T2 sequence: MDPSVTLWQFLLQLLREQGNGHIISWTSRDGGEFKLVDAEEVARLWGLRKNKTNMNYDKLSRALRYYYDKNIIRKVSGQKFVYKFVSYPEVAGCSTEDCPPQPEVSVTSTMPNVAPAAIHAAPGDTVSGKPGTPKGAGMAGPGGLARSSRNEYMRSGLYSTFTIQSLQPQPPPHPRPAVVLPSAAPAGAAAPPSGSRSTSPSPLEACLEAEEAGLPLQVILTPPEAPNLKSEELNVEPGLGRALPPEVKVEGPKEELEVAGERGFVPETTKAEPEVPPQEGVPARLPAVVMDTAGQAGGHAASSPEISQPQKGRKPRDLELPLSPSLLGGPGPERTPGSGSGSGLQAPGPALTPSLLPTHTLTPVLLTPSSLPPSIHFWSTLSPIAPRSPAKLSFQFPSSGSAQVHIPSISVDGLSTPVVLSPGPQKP
How it was run: as §1

[3] = target: T3, GABPA (Homo sapiens, UniProt Q06546 1-454)
T3 sequence: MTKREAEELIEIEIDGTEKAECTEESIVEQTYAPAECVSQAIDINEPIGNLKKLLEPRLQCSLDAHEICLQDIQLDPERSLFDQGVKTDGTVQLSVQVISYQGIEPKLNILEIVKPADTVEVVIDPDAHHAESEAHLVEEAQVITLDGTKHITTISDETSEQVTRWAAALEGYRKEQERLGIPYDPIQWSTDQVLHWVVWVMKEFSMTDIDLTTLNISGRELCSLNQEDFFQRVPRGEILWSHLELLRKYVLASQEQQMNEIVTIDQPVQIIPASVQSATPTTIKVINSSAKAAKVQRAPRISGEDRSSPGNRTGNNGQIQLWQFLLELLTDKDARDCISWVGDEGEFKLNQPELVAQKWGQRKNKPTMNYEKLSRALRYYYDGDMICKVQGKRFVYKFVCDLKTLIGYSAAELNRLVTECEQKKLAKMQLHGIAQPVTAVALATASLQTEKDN
How it was run: as §1

[4] = target: ELF1 (Homo sapiens, UniProt P32519 1-619)
How it was run: as §1

[5] = target: T4, EHF (Homo sapiens, UniProt Q9NZC4 1-300)
T4 sequence: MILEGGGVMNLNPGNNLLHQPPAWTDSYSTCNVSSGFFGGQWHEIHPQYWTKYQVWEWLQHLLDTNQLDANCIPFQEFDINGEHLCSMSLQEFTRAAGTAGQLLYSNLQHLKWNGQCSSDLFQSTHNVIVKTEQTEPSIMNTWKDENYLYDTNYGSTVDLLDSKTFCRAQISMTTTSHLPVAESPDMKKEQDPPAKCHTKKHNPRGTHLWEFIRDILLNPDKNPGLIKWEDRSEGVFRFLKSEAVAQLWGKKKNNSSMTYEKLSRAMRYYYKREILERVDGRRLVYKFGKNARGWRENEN
How it was run: as §1

[6] = target: T5, FEV (Homo sapiens, UniProt Q99581 1-238)
T5 sequence: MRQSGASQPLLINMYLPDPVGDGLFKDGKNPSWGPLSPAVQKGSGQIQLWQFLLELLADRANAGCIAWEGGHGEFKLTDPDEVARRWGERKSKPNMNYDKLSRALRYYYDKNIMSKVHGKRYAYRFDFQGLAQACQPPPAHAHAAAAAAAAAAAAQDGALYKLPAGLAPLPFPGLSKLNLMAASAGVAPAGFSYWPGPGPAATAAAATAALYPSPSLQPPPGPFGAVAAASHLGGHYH
How it was run: as §1

[7] = target: ETV5 (Homo sapiens, UniProt P41161 1-510)
How it was run: as §1

[8] = target: T6, SPIC (Homo sapiens, UniProt Q8N5J4 1-248)
T6 sequence: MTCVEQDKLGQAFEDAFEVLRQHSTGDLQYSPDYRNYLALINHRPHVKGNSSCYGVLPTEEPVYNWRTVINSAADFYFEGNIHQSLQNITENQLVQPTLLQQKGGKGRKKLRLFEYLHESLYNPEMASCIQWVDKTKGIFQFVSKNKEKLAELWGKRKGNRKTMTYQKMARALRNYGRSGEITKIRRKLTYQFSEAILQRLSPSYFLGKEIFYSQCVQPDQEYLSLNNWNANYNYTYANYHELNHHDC
How it was run: as §1

[9] = target: ELF4 (Homo sapiens, UniProt Q99607 1-663)
How it was run: as §1

[10] = target: ETV1 (Homo sapiens, UniProt P50549 1-477)
How it was run: as §1

[11] = target: T7, ERF (Homo sapiens, UniProt P50548 1-548)
T7 sequence: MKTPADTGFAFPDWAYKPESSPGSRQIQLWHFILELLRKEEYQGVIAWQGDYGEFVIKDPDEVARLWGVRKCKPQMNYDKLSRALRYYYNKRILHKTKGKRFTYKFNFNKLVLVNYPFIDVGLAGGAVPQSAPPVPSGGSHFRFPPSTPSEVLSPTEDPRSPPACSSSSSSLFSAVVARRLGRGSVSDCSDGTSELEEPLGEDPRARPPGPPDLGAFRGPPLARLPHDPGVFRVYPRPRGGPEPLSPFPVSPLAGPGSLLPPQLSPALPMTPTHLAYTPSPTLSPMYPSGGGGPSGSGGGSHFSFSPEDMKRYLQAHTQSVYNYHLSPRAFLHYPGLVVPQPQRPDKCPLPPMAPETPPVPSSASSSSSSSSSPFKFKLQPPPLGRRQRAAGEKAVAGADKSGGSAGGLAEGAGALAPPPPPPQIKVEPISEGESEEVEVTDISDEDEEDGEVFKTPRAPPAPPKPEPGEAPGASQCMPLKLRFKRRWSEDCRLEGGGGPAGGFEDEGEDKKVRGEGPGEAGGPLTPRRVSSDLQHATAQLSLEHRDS
How it was run: as §1

[12] = target: T8, ETV3L (Homo sapiens, UniProt Q6ZN32 1-361)
T8 sequence: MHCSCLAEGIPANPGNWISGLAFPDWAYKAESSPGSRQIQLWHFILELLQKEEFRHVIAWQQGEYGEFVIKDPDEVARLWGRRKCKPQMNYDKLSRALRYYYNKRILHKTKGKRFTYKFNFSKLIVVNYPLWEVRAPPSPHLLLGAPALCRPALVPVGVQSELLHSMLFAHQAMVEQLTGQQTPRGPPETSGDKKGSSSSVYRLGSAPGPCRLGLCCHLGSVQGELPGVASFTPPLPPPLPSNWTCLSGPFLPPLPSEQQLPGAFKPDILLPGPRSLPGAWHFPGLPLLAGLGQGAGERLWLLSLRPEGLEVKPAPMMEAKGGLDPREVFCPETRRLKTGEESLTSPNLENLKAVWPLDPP
How it was run: as §1

[13] = target: T9, ETS2 (Homo sapiens, UniProt P15036 1-469)
T9 sequence: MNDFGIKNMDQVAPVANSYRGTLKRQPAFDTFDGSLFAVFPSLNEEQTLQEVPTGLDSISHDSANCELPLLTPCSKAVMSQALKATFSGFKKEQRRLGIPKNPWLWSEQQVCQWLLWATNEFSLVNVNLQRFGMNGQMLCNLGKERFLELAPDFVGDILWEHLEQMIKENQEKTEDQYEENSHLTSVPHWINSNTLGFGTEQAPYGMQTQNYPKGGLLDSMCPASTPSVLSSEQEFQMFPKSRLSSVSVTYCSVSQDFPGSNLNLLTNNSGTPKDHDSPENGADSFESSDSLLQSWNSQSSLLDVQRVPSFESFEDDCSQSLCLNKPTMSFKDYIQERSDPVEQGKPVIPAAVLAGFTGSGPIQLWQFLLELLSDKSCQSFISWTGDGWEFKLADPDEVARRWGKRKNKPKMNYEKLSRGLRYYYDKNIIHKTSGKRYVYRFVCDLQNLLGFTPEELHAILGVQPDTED
How it was run: as §1

[14] = target: T10, ETV3 (Homo sapiens, UniProt P41162-2 1-143)
T10 sequence: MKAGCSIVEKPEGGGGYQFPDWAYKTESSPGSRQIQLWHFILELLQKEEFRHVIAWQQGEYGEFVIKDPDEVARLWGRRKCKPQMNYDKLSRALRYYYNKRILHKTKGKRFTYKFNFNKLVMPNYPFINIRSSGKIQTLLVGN
How it was run: as §1

[15] = target: ETV6 (Homo sapiens, UniProt P41212 1-452)
How it was run: as §1

Sequence of ETV1 (P50549 whole entry): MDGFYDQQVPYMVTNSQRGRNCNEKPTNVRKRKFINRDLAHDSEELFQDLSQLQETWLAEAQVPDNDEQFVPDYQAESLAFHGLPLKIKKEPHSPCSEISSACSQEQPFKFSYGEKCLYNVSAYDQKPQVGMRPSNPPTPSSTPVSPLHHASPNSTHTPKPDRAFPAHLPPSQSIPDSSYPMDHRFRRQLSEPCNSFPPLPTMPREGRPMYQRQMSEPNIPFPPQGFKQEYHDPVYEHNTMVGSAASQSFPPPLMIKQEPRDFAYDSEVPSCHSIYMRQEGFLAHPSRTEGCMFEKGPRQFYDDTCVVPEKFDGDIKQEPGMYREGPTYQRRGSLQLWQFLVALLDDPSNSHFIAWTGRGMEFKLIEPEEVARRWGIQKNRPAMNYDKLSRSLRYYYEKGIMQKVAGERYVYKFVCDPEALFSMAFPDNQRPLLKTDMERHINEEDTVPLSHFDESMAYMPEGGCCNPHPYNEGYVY
Sequence of ELF4 (Q99607 whole entry): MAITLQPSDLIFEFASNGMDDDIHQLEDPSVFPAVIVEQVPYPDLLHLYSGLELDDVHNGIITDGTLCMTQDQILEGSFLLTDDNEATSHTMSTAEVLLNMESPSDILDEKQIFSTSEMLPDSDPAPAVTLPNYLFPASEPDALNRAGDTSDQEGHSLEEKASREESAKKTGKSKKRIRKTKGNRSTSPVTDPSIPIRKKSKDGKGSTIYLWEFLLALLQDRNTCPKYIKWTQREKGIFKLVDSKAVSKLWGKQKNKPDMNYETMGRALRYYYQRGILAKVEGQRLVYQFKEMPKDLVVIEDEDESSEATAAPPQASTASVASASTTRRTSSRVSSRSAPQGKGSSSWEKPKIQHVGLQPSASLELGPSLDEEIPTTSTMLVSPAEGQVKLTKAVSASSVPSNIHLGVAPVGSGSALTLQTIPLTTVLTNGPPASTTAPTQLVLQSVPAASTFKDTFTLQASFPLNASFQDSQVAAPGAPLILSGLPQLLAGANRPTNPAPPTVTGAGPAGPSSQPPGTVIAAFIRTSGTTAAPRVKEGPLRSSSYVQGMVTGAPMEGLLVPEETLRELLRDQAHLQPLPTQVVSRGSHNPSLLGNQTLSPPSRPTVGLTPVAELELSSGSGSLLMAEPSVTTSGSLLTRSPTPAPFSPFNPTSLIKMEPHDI
Sequence of ETV6 (P41212 whole entry): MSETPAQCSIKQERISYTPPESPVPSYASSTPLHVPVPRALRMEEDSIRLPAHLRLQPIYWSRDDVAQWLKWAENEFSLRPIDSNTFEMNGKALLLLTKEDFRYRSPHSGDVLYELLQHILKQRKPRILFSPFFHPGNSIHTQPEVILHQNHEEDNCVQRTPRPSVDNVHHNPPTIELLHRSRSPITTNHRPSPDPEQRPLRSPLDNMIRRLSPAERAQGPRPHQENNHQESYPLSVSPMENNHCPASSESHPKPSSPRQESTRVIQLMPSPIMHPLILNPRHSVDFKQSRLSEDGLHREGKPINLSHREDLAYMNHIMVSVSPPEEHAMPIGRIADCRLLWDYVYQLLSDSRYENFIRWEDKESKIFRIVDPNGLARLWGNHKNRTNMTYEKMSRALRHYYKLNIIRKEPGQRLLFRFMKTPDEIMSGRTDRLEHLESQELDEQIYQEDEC
Sequence of ELF1 (P32519 whole entry): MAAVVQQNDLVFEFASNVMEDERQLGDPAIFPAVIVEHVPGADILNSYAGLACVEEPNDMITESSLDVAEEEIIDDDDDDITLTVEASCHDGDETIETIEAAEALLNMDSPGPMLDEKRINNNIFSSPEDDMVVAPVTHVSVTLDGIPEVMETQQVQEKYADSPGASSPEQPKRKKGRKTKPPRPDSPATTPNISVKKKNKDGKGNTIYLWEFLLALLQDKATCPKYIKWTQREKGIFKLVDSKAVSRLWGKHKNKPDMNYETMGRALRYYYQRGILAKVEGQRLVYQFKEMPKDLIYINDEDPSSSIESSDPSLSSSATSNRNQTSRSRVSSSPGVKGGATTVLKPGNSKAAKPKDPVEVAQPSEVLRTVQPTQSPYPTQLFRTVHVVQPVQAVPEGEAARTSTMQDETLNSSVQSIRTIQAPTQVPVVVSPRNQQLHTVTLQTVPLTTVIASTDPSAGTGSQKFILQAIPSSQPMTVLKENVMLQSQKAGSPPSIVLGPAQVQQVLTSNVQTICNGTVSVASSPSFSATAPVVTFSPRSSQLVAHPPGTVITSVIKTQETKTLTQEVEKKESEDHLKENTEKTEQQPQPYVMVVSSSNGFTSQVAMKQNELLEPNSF
Sequence of ETV5 (P41161 whole entry): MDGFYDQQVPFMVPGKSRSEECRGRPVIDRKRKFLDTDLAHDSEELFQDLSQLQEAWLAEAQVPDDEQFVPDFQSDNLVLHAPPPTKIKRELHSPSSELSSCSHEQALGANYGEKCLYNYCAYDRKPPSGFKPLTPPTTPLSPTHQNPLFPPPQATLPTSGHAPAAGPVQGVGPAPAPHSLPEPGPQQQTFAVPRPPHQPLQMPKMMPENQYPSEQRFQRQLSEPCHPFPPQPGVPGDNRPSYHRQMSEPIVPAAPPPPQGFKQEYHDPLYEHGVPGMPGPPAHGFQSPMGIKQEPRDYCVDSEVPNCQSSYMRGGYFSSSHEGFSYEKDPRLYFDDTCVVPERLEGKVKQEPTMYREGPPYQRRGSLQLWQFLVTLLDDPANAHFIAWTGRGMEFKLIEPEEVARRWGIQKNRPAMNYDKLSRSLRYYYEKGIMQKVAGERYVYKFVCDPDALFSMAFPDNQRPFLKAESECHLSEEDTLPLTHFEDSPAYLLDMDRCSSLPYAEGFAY

AAGGCA
binding signal [1]: 1.02 fold enrichment (6-mer frequency, TF over GST control) | binding signal [2]: 1.05 fold enrichment (6-mer frequency, TF over GST control) | binding signal [3]: 1.03 fold enrichment (6-mer frequency, TF over GST control) | binding signal [4]: 1 fold enrichment (6-mer frequency, TF over GST control) | binding signal [5]: 1.09 fold enrichment (6-mer frequency, TF over GST control) | binding signal [6]: 1.07 fold enrichment (6-mer frequency, TF over GST control) | binding signal [7]: 1 fold enrichment (6-mer frequency, TF over GST control) | binding signal [8]: 1.01 fold enrichment (6-mer frequency, TF over GST control) | binding signal [9]: 1.03 fold enrichment (6-mer frequency, TF over GST control) | binding signal [10]: 1.1 fold enrichment (6-mer frequency, TF over GST control) | binding signal [11]: 1.04 fold enrichment (6-mer frequency, TF over GST control) | binding signal [12]: 1.04 fold enrichment (6-mer frequency, TF over GST control) | binding signal [13]: 1.08 fold enrichment (6-mer frequency, TF over GST control) | binding signal [14]: 1.07 fold enrichment (6-mer frequency, TF over GST control) | binding signal [15]: 1.03 fold enrichment (6-mer frequency, TF over GST control)
